The supplement of paper PMC11732987, “Enantioselective OTUD7B fragment discovery through chemoproteomics screening and high-throughput optimisation” (Communications Chemistry, 2025)

molecular target: COPS5 (UniProt Q92905); test: log2 ratio of Biotin-Ahx-Ub-VS probe labelling (fragment/DMSO); higher = less target engagement (more negative = stronger competition), active = hit call of the paper (q ≤ 0.05, log2 ratio ≤ -1); settings: compound concentration: 200 uM; treatment time: 3 h
Description: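 Competitive ABPP in HEK293T cell lysate. Lysates were treated with each chloroacetamide fragment at 200 µM for 3 h, then with Biotin-Ahx-Ub-VS (0.5 µM, 1 h), NeutrAvidin-enriched and analysed by diaPASEF LC-MS/MS. Protein LFQ was median-normalised; average log2 ratio is fragment/DMSO from an unpaired t-test (n=3 treated, n=44 DMSO). Hits: q ≤ 0.05, log2 ratio ≤ -1, unique peptides ≥ 2.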

Chain of COPS5 (Q92905 whole entry, looked up, the tested form may be a part): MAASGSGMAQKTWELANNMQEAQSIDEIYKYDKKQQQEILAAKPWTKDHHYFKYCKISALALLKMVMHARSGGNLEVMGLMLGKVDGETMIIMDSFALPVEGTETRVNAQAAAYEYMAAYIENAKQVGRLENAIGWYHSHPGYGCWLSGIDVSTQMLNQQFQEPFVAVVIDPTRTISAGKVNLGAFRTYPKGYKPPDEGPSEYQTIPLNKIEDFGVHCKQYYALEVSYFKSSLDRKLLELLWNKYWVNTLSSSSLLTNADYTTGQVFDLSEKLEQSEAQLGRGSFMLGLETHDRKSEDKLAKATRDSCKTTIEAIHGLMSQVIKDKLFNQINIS

log2 ratio of Biotin-Ahx-Ub-VS probe labelling, inactive:
CC(NC(=O)CCl)c1ccc2[nH]ncc2c1 (stereo not given) -0.00941
CCN1C(=O)C2CN(C(=O)CCl)CCN2C1=O (stereo not given) -0.0909
Cc1cccc2nc(CCNC(=O)CCl)cn12.Cl -0.0623
O=C(CCl)NCc1ccc(N2CCOCC2)c(F)c1 -0.0355
Cc1ccccc1OCC(=O)N1CCN(C(=O)CCl)CC1 0.104
Cl.O=C(CCl)NC1(c2ncccn2)CCC1 0.0888
O=C(CCl)N1CCCCCC1c1ncon1 (stereo not given) 0.187
O=C(CCl)NCCc1ccc2c(c1)OCCO2 0.0882
Cc1nc(-c2cccc(NC(=O)CCl)c2)cs1 -0.0825
C#Cc1cccc(NC(=O)CCl)c1 -0.274
Cc1ccc(CC(CO)CNC(=O)CCl)cc1 (stereo not given) 0.0248
Cc1nc(CN2CCN(C(=O)CCl)CC2)cs1 -0.305
O=C(CCl)N1CCC(S(=O)(=O)c2ccc(F)cc2)CC1 -0.0227
CNC(=O)Cn1cc(NC(=O)CCl)cn1 0.0739
COCC1C=CCCN1C(=O)CCl (stereo not given) -0.00365
CCN(C(=O)CCl)C1CCCCC1 0.0876
O=C(CCl)NCc1ccc(N2CCOCC2)nc1 0.0899
Cc1cc(CC(C)NC(=O)CCl)n[nH]1 (stereo not given) 0.0799
O=C(CCl)N1CCOC2(CCC2)C1 0.247
O=C(CCl)Nc1cc(Cl)ccc1C(=O)O 0.0271
CN(CCC(O)c1ccc(Br)cc1)C(=O)CCl (stereo not given) -0.266
O=C(CCl)NCC(=O)N1CCCC1 -0.0202
O=C(CCl)NC1CCN(C(=O)C2CCCCC2)CC1 -0.188
Cc1cccn2cc(CCNC(=O)CCl)nc12.Cl -0.284
O=C(CCl)N1CCC[C@@H]1c1ccon1 -0.115
Cc1nc(CN2CCCN(C(=O)CCl)CC2)no1.Cl -0.0569
Cc1cc(NC(=O)CCl)n(-c2ccccc2)n1 -0.0499
Cc1nnc(C(NC(=O)CCl)c2ccccc2)n1C (stereo not given) 0.37
O=C(CCl)N1CCC2(CCC(O)CC2)CC1 0.318
O=C(CCl)N1CC=C(c2c[nH]c3ccccc23)CC1 -0.0638
O=C(CCl)N1CCC(=C(F)CO)C1 -0.253
CC1CCc2onc(CNC(=O)CCl)c2C1 (stereo not given) 0.0922
CN(C)C(=O)c1ccc(CNC(=O)CCl)cc1 0.0838
Cc1cccc(NC(=O)[C@@H]2CCCN2C(=O)CCl)n1 -0.0478
COc1ccc(-c2csc(NC(=O)CCl)n2)cc1 0.189
O=C(CCl)N(C1=CCCCC1)C1CC1 -0.00116
Cl.O=C(CCl)N1CCC(Cc2nccs2)C1 (stereo not given) 0.114
Cc1cccc(C)c1NC(=O)CCl 0.194
O=C(CCl)N1CCC(C(=O)N2CCCC2)CC1 -0.223
N#Cc1ccccc1N1CCN(C(=O)CCl)CC1 -0.271
